Screening data as filed in PubChem BioAssay.
This is a sample that favours compounds with a hit; in the whole collection about 3.7% have one here.
esBAF inh: blocks esBAF chromatin remodeling in mouse ES cells; reporter increase, % at 12.5 µM; AID 602393; Bmi1-luciferase knock-in reporter, 24 h; 100% = twice the neutral-well signal; 2% of 350,000 active; in the data active means activation above about 40%; inconclusive means no clear call, values can overlap the other calls;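 further: 0% = median of the plate's neutral control wells and 100% = double that signal; a rise in the Bmi1 reporter signal indicates esBAF inhibition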
rRNA inh HTS: inhibitors of bacterial rRNA selective over humanized ribosomes; E. coli WT GFP vs humanized-ribosome RFP mutants, fluorescence, 24 h; hits give low values; DMSO median 0, no signal -100; AID 720706; GFP signal change (wild-type ribosome), % (concentration not given with the values); 1.6% of 350,000 active;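 active means significant combined selectivity score with lowered wild-type GFP, culture density cut under 30%, mutant RFP and density less affected; inactive means any of these conditions unmet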
Wnt act: activators of Wnt/beta-catenin signaling; activation, % at 9.35 µM; Wnt/beta-catenin reporter cell assay, activator, plate reader; 1.2% of 300,000 active; AID 743398; in the data active means activation above about 30%, passing the limit was not always enough; inconclusive means no clear call, values can overlap the other calls;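 further: 0% = neutral control wells and 100% = positive control wells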
MITF TRPM1 HTS: MITF TRPM1 promoter activation in melanoma cells | activation, % at 12.5 µM | SK-MEL-5 TRPM1-promoter luciferase, 24 h; % of positive control, neutral wells = 0 | 0.75% of 300,000 active;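 active means mean activation of at least 80% with every replicate also reaching 80%; inconclusive means mean reaches 80% but some replicate falls short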;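 further: 0% = neutral control wells and 100% = parthenolide positive control wells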
AF4-AF9 inh: blocks AF4 peptide binding to human AF9. P42568. AlphaScreen, biotin-AF4 peptide binding to FLAG-AF9. inhibition, % at 10 µM. 0.47% of 350,000 active. AID 651704;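 active means every replicate reaching a set inhibition limit, whatever the replicate mean, cut at about 25% in these data; inconclusive means mean inhibition reaches that limit but some replicates miss it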;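 further: 0% = plate neutral control median and 100% = total signal loss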
Target sequence (P42568 whole entry, looked up): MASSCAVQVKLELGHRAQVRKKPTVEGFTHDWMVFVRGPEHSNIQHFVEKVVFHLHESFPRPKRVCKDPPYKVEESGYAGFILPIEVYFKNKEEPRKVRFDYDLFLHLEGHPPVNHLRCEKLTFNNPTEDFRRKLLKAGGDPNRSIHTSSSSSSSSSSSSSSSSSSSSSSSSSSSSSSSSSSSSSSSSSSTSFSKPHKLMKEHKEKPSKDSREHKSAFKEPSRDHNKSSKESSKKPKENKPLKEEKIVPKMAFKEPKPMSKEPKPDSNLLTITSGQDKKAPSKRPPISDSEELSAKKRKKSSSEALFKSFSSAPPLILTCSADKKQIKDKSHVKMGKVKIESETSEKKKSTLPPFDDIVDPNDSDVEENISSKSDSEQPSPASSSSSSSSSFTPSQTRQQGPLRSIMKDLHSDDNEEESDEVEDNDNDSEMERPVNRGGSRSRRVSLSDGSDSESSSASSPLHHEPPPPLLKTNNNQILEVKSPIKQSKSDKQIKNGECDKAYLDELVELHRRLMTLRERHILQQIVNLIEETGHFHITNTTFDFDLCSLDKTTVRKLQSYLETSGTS
Starred values were filed as active, the others as inactive; ? = inconclusive; nt = not tested or not shown; ! = not active in a repeat.

SMILES	esBAF inh	rRNA inh HTS	Wnt act	MITF TRPM1 HTS	AF4-AF9 inh
N#Cc1c2n(c3c(=O)n(CC(=O)c4ccc([N+](=O)[O-])cc4)cnc13)CCCCC2	nt	nt	-2.2	-9.6	-2.9
COC(=O)c1ccccc1NC(=O)Nc1ccc(C(=O)N2CCCC2)cc1	-2.4	nt	-2.6	nt	nt
Cc1c(C(=S)Nc2ccccc2)cnn1-c1ccccc1	nt	nt	?	96.4*	nt
COc1ccccc1N1CCN(C(=O)c2ccc3noc(-c4ccccc4)c3c2)CC1	10.8	-13.5*	-6.4	nt	21.4
COCCCNC(=S)NNC(=O)c1ccc(C(C)(C)C)cc1	nt	6.2	0.9	2.7	1.6
Cc1cccc(-n2ncc3c(NCCCO)ncnc32)c1	21.3	-19.4	40.0*	65.1	3.0
C[C@H](CO)N1C[C@H](C)[C@@H](CN(C)Cc2ccccc2)Oc2ccc(NC(=O)Cc3ccccc3)cc2C1=O	-2.1	2.5	nt	nt	-2.0
CC1CCN(c2nc3ccc(C(=O)O)cc3s2)CC1	-70.6	nt	nt	-89.7	nt
O=C(Nc1ccc(Cl)cc1)c1ccc2nsnc2c1	109.4*	5.7	-0.7	67.1	-0.6
CCCCN1C(=O)C(O)(CC(=O)c2c(C)n[nH]c2C)c2cc(Br)ccc21 (stereo not drawn)	0.1	-21.4*	-8.6	nt	nt
Cc1ccc(NC(=O)c2scc3c2CCCC3)cc1	nt	5.2	14.6	115.1*	-3.4
CCN(CC)S(=O)(=O)c1ccc2oc(Nc3ccccc3)nc2c1	70.5*	-7.1	9.9	41.5	4.8
O=C1CC(c2ccc(O)cc2)Oc2cc(O)cc(O)c21 (stereo not drawn)	19.0	nt	7.8	37.3	2.4
CCCCn1nc2cc(C(=O)NCCc3ccc(C)cc3)ccc2c1OCC	1.6	-38.4*	0.7	7.8	nt
Cc1c(C(=O)Nc2cc(F)cc(F)c2)cnn1-c1ccccc1	?	2.1	57.3*	121.1*	-0.3
CCCCOc1ccc(-c2nnc(N)s2)cc1	nt	10.9	9.4	36.0	4.7
Cc1[nH]c2ccccc2c1C(C[N+](=O)[O-])c1cccc(O)c1 (stereo not drawn)	0.5	-32.5*	-0.7	-27.4	9.1
Cn1c(N)c(C(=O)COC(=O)Cc2c(F)cccc2Cl)c(=O)n(C)c1=O	-4.1	-1.5	-2.0	-6.0	-2.5
COc1cc(NC(=O)C(C)C)ccc1NC(=O)c1ccco1	17.3	1.9	-1.5	90.6*	-1.2
C/C(=N\NC(=O)c1ccccc1C)c1ccc(NC(=O)c2cccs2)cc1	53.2*	nt	nt	14.4	nt
CCOC(=O)c1ccc(N=NN(C)C)cc1	nt	nt	0.9	99.0*	1.1
Cc1cc2c(c(=O)o1)C(CCC1CCCCC1)C(C#N)=C(N)O2 (stereo not drawn)	nt	-20.8*	3.1	nt	1.6
Cn1c(SCc2cccc(F)c2)nnc1-c1ccccn1	22.5	nt	nt	44.8	nt
COC(=O)C1CCN(C(=O)c2ccc3nc(-c4cccc(OC)c4)oc3c2)CC1	nt	-7.7	32.3*	-1.2	-1.8
Cc1ccc(Nc2ncnc3c2oc2ccccc23)cc1	47.0*	nt	nt	19.0	nt
SMILES	esBAF inh	rRNA inh HTS	Wnt act	MITF TRPM1 HTS	AF4-AF9 inh
O=C(N/N=C/c1cccs1)c1c[nH]c2ccccc12	?	nt	30.5*	61.8	nt
Brc1ccccc1-c1nnc(COc2cccc3cccnc23)o1	nt	nt	nt	7.4	nt
COc1cc(C(=O)NNC(=S)NC(=O)/C=C/c2ccccc2)cc(OC)c1OC	nt	-14.9*	0.0	nt	1.6
COc1cccc2sc(N(C)c3ccccc3)nc12	14.1	nt	65.3*	56.9	nt
COc1cc(C(=O)Nc2ccc(C(C)=O)cc2)c(Br)c(OC)c1OC	47.6*	nt	23.0	51.4	nt
COc1cc2c(cc1OC)CN(C(=O)Cc1ccc(OC)c(S(=O)(=O)N3CCOCC3)c1)CC2	10.6	nt	-2.0	8.2	nt
Cc1ccc(/C(N)=N/OC(=O)c2ccc3c(c2)OCO3)cc1	nt	7.1	21.9	71.6	-7.9
CCC(OC(=O)c1nsc(Cl)c1Cl)C(=O)NC(C)(C)CC (stereo not drawn)	-3.9	1.3	0.9	0.8	-1.7
CCCCn1nc(C(=O)N(C)Cc2nc3ccccc3c(=O)[nH]2)c2ccccc2c1=O	-7.1	0.8	-1.0	nt	2.8
NC[C@@H]1O[C@H](C23CC4CC(CC(C4)C2)C3)Cc2c1ccc(O)c2O	-5.9	-55.4	-5.0	-2.9	46.6*
COc1cc(/C=N/NC(=O)c2ccccc2NS(=O)(=O)c2cccs2)ccc1O	nt	-14.4	1.5	-0.5	1.0
c1cnc2cc(-c3ccsc3)ncc2c1	21.9	nt	27.4	41.8	nt
COc1ccc(/C=N/NC(=O)c2ccccc2OCc2ccccc2)c(OC)c1	-5.1	-6.8	-2.2	1.3	-0.5
O=C(N/N=C1\CCc2ccccc21)c1ccncc1	nt	12.8	19.7	59.5	2.9
Cc1cc(C)n(/C(=C\N(C)C)C(=O)c2cccc([N+](=O)[O-])c2)n1	-6.2	3.3	1.9	nt	50.6*
CCN1CCCC(NC(=O)c2scc3c2CCCC3)C1 (stereo not drawn)	-5.5	1.7	-1.4	nt	47.1*
CC(C)(C)C1CCc2c(C(=O)N/N=C/c3cccs3)csc2C1 (stereo not drawn)	35.4	4.1	18.7	124.4*	0.7
CC(C)C1C(=O)N(Cc2cn(CCC3OCCO3)nn2)CCS(=O)(=O)N1Cc1ccc(-c2ccc(Cl)c(Cl)c2)cc1 (stereo not drawn)	-32.6	nt	7.5	nt	-2.9
C/C(=N\Nc1ccc([N+](=O)[O-])cc1[N+](=O)[O-])C(C)C(C)C (stereo not drawn)	nt	-16.6	1.1	0.1	26.0*
O=C(O)c1cc(S(=O)(=O)Nc2ccccc2Cc2ccccc2)ccc1Cl	-2.0	-6.0	-0.8	1.5	-1.4
NC(=NCc1ccco1)NC(=O)c1ccc(Cl)cc1	49.0*	-25.0*	2.7	91.9*	11.2
COc1ccc([C@H]2Cc3cc(O)cc(O)c3C(=O)O2)cc1O	25.4	-13.6	41.1*	74.1	-13.8
CCc1ccc(NC(=O)c2cnn(-c3ccccc3)c2C)cc1	nt	nt	nt	43.8	nt
COc1ccc(-c2csc(Nc3ccccn3)n2)cc1OC	73.5*	-4.2	17.4	nt	3.3
Cc1cc(OCC(=O)O/N=C(\N)c2ccccc2)cc(C)c1Cl	16.3	nt	nt	17.9	nt
COc1cccc(C2=CC(c3cccc(OC)c3OC)n3nnnc3N2)c1 (stereo not drawn)	47.4*	nt	nt	11.8	nt
N/C(=N\OC(=O)c1ccoc1)c1ccc(Br)cc1	44.4*	1.6	42.0*	92.9*	-2.4
S=C(N/N=C/c1cccs1)NC1CC2CCC1C2 (stereo not drawn)	nt	-17.9	34.0*	nt	nt
COc1ccc(Nc2nc(-c3ccccc3)c3ccccc3n2)cc1	nt	10.6	-0.6	7.8	6.6
